# Laboratory results published in ChEMBL document CHEMBL1961873, “Compounds: GSK PKIS; Assays: Nanosyn kinase panel” (2012).
# Biological target: T1, Homeodomain-interacting protein kinase 4 (Homo sapiens) (UniProt Q8NE63)
# T1 sequence (whole entry): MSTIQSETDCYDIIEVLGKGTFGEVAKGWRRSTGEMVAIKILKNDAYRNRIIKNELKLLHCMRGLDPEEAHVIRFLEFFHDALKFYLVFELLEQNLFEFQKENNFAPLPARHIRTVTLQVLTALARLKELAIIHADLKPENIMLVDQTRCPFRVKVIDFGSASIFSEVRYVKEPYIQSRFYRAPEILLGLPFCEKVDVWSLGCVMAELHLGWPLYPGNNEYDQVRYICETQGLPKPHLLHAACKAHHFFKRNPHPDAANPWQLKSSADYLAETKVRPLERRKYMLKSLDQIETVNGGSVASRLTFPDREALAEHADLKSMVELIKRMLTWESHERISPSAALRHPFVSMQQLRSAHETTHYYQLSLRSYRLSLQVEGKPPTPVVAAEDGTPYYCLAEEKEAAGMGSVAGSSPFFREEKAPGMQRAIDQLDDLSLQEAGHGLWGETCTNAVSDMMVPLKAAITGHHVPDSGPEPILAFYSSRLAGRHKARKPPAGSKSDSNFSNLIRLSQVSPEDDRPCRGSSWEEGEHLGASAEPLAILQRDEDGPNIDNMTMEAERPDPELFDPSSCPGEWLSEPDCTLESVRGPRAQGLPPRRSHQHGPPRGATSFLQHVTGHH
# Conditions: at 0.1 µM
row,Compound,inhibition
1,NS(=O)(=O)c1ccc(-c2ccc3c(NC(=O)C4CC4)n[nH]c3c2)cc1,3.34%
2,CCn1c(-c2nonc2N)nc2c(C#CC(C)(C)O)ncc(OCC3CCNCC3)c21,1.95%
3,CCn1c(-c2nonc2N)nc2c(C#CCN)ncc(OCCCN)c21,1.45%
4,Nc1nonc1-c1nc2cnccc2n1C1CCCCC1,0.63%
5,COc1cccc(COc2cc(-n3cnc4ccccc43)sc2C(N)=O)c1,-0.59%
6,NS(=O)(=O)c1ccc(N/C=C2\C(=O)Nc3ccc4ncsc4c32)cc1,1.88%
7,Fc1ccc(-c2ncn(C3CCNCC3)c2-c2ccnc(Oc3ccccc3)n2)cc1,0.38%
8,CCn1c(-c2nonc2N)nc2c(C#CC(C)(C)O)nc(O[C@@H](CN)c3ccccc3)cc21,3.23%
9,COc1cc2c(cc1Nc1nc(Nc3ccsc3C(N)=O)c3cc[nH]c3n1)N(C(=O)CN(C)C)CCC2,2.25%
10,Cc1cc(-c2ccco2)cc(C)c1/C=C/c1cncc(-c2nn[nH]n2)c1,-0.32%
11,CCn1c(-c2nonc2N)nc2c(C#CC(C)(C)O)ncc(OC[C@@H]3CCCN3)c21,0.03%
12,COc1cc(C=NNc2ncnc3c2cnn3Cc2ccccc2)ccc1O,-0.49%
13,NC(=O)c1sc(-n2cnc3cc(C(F)(F)F)ccc32)cc1OCc1ccccc1Br,-0.26%
14,COc1cccc(-n2ncc3c(N/N=C/c4ccncc4)ncnc32)c1,19.6%

# Biological target: T1, Homeodomain-interacting protein kinase 4 (Homo sapiens)
# Conditions: at 1 µM
row,Compound,inhibition
1,NS(=O)(=O)c1ccc(-c2ccc3c(NC(=O)C4CC4)n[nH]c3c2)cc1,4.2%
2,CCn1c(-c2nonc2N)nc2c(C#CC(C)(C)O)ncc(OCC3CCNCC3)c21,11.1%
3,CCn1c(-c2nonc2N)nc2c(C#CCN)ncc(OCCCN)c21,2.86%
4,Nc1nonc1-c1nc2cnccc2n1C1CCCCC1,10.3%
5,COc1cccc(COc2cc(-n3cnc4ccccc43)sc2C(N)=O)c1,2.84%
6,NS(=O)(=O)c1ccc(N/C=C2\C(=O)Nc3ccc4ncsc4c32)cc1,11.8%
7,Fc1ccc(-c2ncn(C3CCNCC3)c2-c2ccnc(Oc3ccccc3)n2)cc1,2.3%
8,CCn1c(-c2nonc2N)nc2c(C#CC(C)(C)O)nc(O[C@@H](CN)c3ccccc3)cc21,36.3%
9,COc1cc2c(cc1Nc1nc(Nc3ccsc3C(N)=O)c3cc[nH]c3n1)N(C(=O)CN(C)C)CCC2,5.44%
10,Cc1cc(-c2ccco2)cc(C)c1/C=C/c1cncc(-c2nn[nH]n2)c1,-0.04%
11,CCn1c(-c2nonc2N)nc2c(C#CC(C)(C)O)ncc(OC[C@@H]3CCCN3)c21,0.31%
12,COc1cc(C=NNc2ncnc3c2cnn3Cc2ccccc2)ccc1O,2.59%
13,NC(=O)c1sc(-n2cnc3cc(C(F)(F)F)ccc32)cc1OCc1ccccc1Br,2.95%
14,COc1cccc(-n2ncc3c(N/N=C/c4ccncc4)ncnc32)c1,61.3%

# Biological target: Mitogen-activated protein kinase 9 (Homo sapiens) (UniProt P45984)
# Conditions: at 0.1 µM
# Mitogen-activated protein kinase 9 (Homo sapiens), sequence (P45984 whole entry, looked up): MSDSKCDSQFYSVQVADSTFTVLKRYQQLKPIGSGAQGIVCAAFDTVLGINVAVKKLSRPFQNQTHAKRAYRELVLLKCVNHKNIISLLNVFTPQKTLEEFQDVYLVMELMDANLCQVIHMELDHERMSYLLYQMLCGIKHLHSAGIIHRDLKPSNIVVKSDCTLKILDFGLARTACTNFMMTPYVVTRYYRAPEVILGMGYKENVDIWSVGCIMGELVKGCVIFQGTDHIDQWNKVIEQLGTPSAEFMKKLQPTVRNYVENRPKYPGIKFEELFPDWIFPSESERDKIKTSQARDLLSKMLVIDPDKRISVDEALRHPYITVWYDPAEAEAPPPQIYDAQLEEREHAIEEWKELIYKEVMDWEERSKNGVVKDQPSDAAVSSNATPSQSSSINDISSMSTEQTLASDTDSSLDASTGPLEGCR
row,Compound,inhibition
1,NS(=O)(=O)c1ccc(-c2ccc3c(NC(=O)C4CC4)n[nH]c3c2)cc1,3.73%
2,CCn1c(-c2nonc2N)nc2c(C#CC(C)(C)O)ncc(OCC3CCNCC3)c21,2.04%
3,CCn1c(-c2nonc2N)nc2c(C#CCN)ncc(OCCCN)c21,-2.82%
4,Nc1nonc1-c1nc2cnccc2n1C1CCCCC1,-0.52%
5,COc1cccc(COc2cc(-n3cnc4ccccc43)sc2C(N)=O)c1,2.36%
6,NS(=O)(=O)c1ccc(N/C=C2\C(=O)Nc3ccc4ncsc4c32)cc1,5.59%
7,CCn1c(-c2nonc2N)nc2c(C#CC(C)(C)O)nc(O[C@@H](CN)c3ccccc3)cc21,2.01%
8,COc1cc2c(cc1Nc1nc(Nc3ccsc3C(N)=O)c3cc[nH]c3n1)N(C(=O)CN(C)C)CCC2,3.02%
9,Cc1cc(-c2ccco2)cc(C)c1/C=C/c1cncc(-c2nn[nH]n2)c1,1.02%
10,CCn1c(-c2nonc2N)nc2c(C#CC(C)(C)O)ncc(OC[C@@H]3CCCN3)c21,-0.05%
11,COc1cc(C=NNc2ncnc3c2cnn3Cc2ccccc2)ccc1O,-0.98%
12,NC(=O)c1sc(-n2cnc3cc(C(F)(F)F)ccc32)cc1OCc1ccccc1Br,0.9%
13,COc1cccc(-n2ncc3c(N/N=C/c4ccncc4)ncnc32)c1,0.79%

# Biological target: Mitogen-activated protein kinase 9 (Homo sapiens) (UniProt P45984)
# Conditions: at 1 µM
row,Compound,inhibition
1,NS(=O)(=O)c1ccc(-c2ccc3c(NC(=O)C4CC4)n[nH]c3c2)cc1,4.23%
2,CCn1c(-c2nonc2N)nc2c(C#CC(C)(C)O)ncc(OCC3CCNCC3)c21,2.67%
3,CCn1c(-c2nonc2N)nc2c(C#CCN)ncc(OCCCN)c21,-3.07%
4,Nc1nonc1-c1nc2cnccc2n1C1CCCCC1,-0.67%
5,COc1cccc(COc2cc(-n3cnc4ccccc43)sc2C(N)=O)c1,-2.62%
6,NS(=O)(=O)c1ccc(N/C=C2\C(=O)Nc3ccc4ncsc4c32)cc1,20.2%
7,CCn1c(-c2nonc2N)nc2c(C#CC(C)(C)O)nc(O[C@@H](CN)c3ccccc3)cc21,1.01%
8,COc1cc2c(cc1Nc1nc(Nc3ccsc3C(N)=O)c3cc[nH]c3n1)N(C(=O)CN(C)C)CCC2,8.04%
9,Cc1cc(-c2ccco2)cc(C)c1/C=C/c1cncc(-c2nn[nH]n2)c1,0.6%
10,CCn1c(-c2nonc2N)nc2c(C#CC(C)(C)O)ncc(OC[C@@H]3CCCN3)c21,0.92%
11,COc1cc(C=NNc2ncnc3c2cnn3Cc2ccccc2)ccc1O,-0.48%
12,NC(=O)c1sc(-n2cnc3cc(C(F)(F)F)ccc32)cc1OCc1ccccc1Br,1.72%
13,COc1cccc(-n2ncc3c(N/N=C/c4ccncc4)ncnc32)c1,11.2%
